Test results taken from PMC5540273 (PLoS ONE, 2017).
Where “and” joins values, the source holds several entries; their conditions need not be identical. Equal entries are not always repeated. Where two headings read alike, the source gives them in different places.

What was measured:
[1] = tested on: T1, DRAK1; settings: n = 1
T1 construct: gene STK17A

[2] = tested on: T2, DRAK2; settings: n = 1
T2 construct: gene STK17B

[3] = tested on: DYRK1A; settings: n = 1
[4] = tested on: DYRK1B; settings: n = 1
[5] = tested on: DYRK2; settings: n = 1
[6] = tested on: EGFR; settings: n = 1
[7] = tested on: EIF2AK1; settings: concentration: 1 μM, replicates: in singlicate; n = 1
[8] = tested on: EPHA1; settings: n = 1
[9] = tested on: EPHA2; settings: n = 1
[10] = tested on: EPHA3; settings: concentration: 1 μM, replicates: in singlicate; n = 1
[11] = concentration: 1 μM, replicates: in singlicate
[12] = concentration: 1 μM,replicates: in singlicate, 1 µM
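Also: KINOMEscan kinase panel screen.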

SMILES | %Inh [1, 11] | %Inh [2, 11] | %Inh [3, 11] | %Inh [4, 11] | %Inh [5, 11] | %Inh [6, 11] | %Inh [7] | %Inh [8, 11] | %Inh [9, 11] | %Inh [10] | %Inh [1, 12] | %Inh [2, 12] | %Inh [3, 12] | %Inh [4, 12] | %Inh [5, 12] | %Inh [6, 12] | %Inh [8, 12] | %Inh [9, 12] | %Inh ([1]; 1 µM) | %Inh ([2]; 1 µM)
COc1ccc2nc(-c3cccc(C)n3)nc(Nc3ccncc3)c2c1 [GSK204919] | 0% | 0% | 24% | 0% | 0% | 20% | 0% | 0% | 20% | 0% | – | – | – | – | – | – | – | – | – | –
Cn1ccc2ncnc(Oc3cccc(C(=O)Nc4ccccc4)c3)c21 | 0% | 12% | 2% | 24% | 0% | 0% | 18% | 0% | 0% | 0% | – | – | – | – | – | – | – | – | – | –
Nc1nc(-c2nccs2)c(-c2ccnc3ccccc23)s1 [GW693542] | 9% | 0% | 20% | 25% | 7% | 26% | 3% | 5% | 3% | 0% | – | – | – | – | – | – | – | – | – | –
Cn1ccc2ncnc(Oc3ccc(Nc4nc5ccccc5[nH]4)cc3)c21 | 0% | 2% | 0% | 5% | 0% | 0% | 0% | 0% | 0% | 2% | – | – | – | – | – | – | – | – | – | –
Cn1cncc1-c1ccc2ncnc(Nc3ccc(OCc4ccccc4)cc3)c2c1 [GW320571] | 6% | 0% | 12% | 3% | 0% | 99.3% | 96.7% | 25% | 17% | 0% | – | – | – | – | – | – | – | – | – | –
O=c1cc(N2CCOCC2)nc2n(Cc3cccc(Cl)c3Cl)ccn12 [GSK2286295] | 0% | 0% | 14% | 30% | 21% | 20% | 0% | 0% | 4% | 18% | – | – | – | – | – | – | – | – | – | –
CC1=C(C(=O)Nc2cc3cn[nH]c3cc2F)C(c2ccc(C(F)(F)F)cc2)CC(=O)N1 (centres unmarked) [GSK429286] | 0% | 12% | 21% | 0% | 0% | 33% | 0% | 22% | 14% | 0% | – | – | – | – | – | – | – | – | – | –
Cc1ccccc1-n1cnc2c(N)ncnc21 [SKF-97510] | 0% | 47% | 0% | 0% | 0% | 0% | 0% | 0% | 0% | 0% | – | – | – | – | – | – | – | – | – | –
O=C(Nc1ccc2c(c1)OCO2)NC1CCN(c2ccnc(Nc3ccc(F)cc3)n2)C1 (centres unmarked) [GSK1379724] | 0% | 0% | 27% | 0% | 3% | 0% | 0% | 18% | 16% | 0% | – | – | – | – | – | – | – | – | – | –
Cc1cccc(-c2nc(Nc3cccc(C(N)=O)c3)c3ccccc3n2)n1 [GW876019] | 8% | 28% | 6% | 65% | 34% | 15% | 0% | 57% | 32% | 0% | – | – | – | – | – | – | – | – | – | –
COC(=O)c1c(-c2ccccc2)c2cc(C(=O)O)ccc2c(=O)n1Cc1ccccc1 | 0% | 0% | 7% | 32% | 0% | 0% | 0% | 0% | 3% | 15% | – | – | – | – | – | – | – | – | – | –
CSc1nn2c(=O)cc(N3CCOCC3)nc2n1Cc1cccc(C(F)(F)F)c1C [GSK2363608] | – | – | – | – | – | – | 0% | – | – | 0% | 0% and 17% | 0% and 8% | 23% and 21% | 8% and 13% | 16% and 14% | 36% and 20% | 28% and 9% | 5% and 0% | – | –
Cc1cc(N2Cc3ccccc3C2)nc(Nc2ccc(S(=O)(=O)N3CCOCC3)cc2)n1.Cl [GSK1669917] | 17% | 0% | 11% | 19% | 0% | 23% | 0% | 0% | 19% | 0% | – | – | – | – | – | – | – | – | – | –
O=C(O)COc1ncnc2cc(-c3ccc4[nH]ncc4c3)sc12 | – | – | 67% | 41% | 66% | 0% | 0% | 15% | 10% | 10% | – | – | – | – | – | – | – | – | 83% | 99.3%
O=C(Nc1n[nH]c2cc(-c3cccc(F)c3F)ccc12)C1CC1 [SB-733894] | 0% | 0% | 2% | 0% | 14% | 12% | 23% | 13% | 16% | 18% | – | – | – | – | – | – | – | – | – | –
Cl.NC(=O)c1cccc(Nc2nccc(Nc3ccc(Oc4cccc(Cl)c4)c(Cl)c3)n2)c1 [GW659008] | 13% | 0% | 5% | 4% | 13% | 96.9% | 0% | 0% | 0% | 5% | – | – | – | – | – | – | – | – | – | –
CS(=O)(=O)c1ccc(-c2c(-c3ncn[nH]3)sc(N3CCOCC3)c2C#N)cc1 | 8% | 0% | 1% | 0% | 14% | 12% | 21% | 24% | 19% | 0% | – | – | – | – | – | – | – | – | – | –
Cc1c(Cn2ccn3c(=O)cc(N4CCOCC4)nc23)cccc1C(F)(F)F [GSK2289044] | 0% | 0% | 10% | 21% | 14% | 40% | 2% | 9% | 13% | 27% | – | – | – | – | – | – | – | – | – | –

SMILES | %Inh [1, 11] | %Inh [2, 11] | %Inh [3, 11] | %Inh [4, 11] | %Inh [5, 11] | %Inh [6, 11] | %Inh [7] | %Inh [8, 11] | %Inh [9, 11] | %Inh [10] | %Inh [1, 12] | %Inh [2, 12] | %Inh [3, 12] | %Inh [4, 12] | %Inh [5, 12] | %Inh [6, 12] | %Inh [8, 12] | %Inh [9, 12] | %Inh ([1]; 1 µM) | %Inh ([2]; 1 µM)
COc1cccc(-c2cc(-c3c[nH]nc3-c3ccccn3)ccn2)c1 [GW680338] | 0% | 2% | 13% | 14% | 1% | 31% | 2% | 0% | 0% | 11% | – | – | – | – | – | – | – | – | – | –
COc1cc2ncn(-c3cc(OCC4CCCO4)c(C(N)=O)s3)c2cc1OC (centres unmarked) [GSK204607] | 0% | 0% | 0% | 0% | 14% | 20% | 0% | 3% | 10% | 16% | – | – | – | – | – | – | – | – | – | –
O=S(=O)(c1ccc(-c2ccnc3[nH]ccc23)cc1)N1CCCC1 [GSK846226] | 73% | 0% | 21% | 11% | 35% | 33% | 0% | 5% | 0% | 11% | – | – | – | – | – | – | – | – | – | –
Cc1cccc(-c2nc(Nc3ccncc3)c3ccccc3n2)n1 [GW855857] | 2% | 7% | 0% | 27% | 0% | 6% | 0% | 23% | 18% | 0% | – | – | – | – | – | – | – | – | – | –
Nc1ncnc2[nH]c(-c3ccccc3)nc12 [AH5015] | 5% | 0% | 46% | 15% | 68% | 25% | 100% | 16% | 23% | 0% | – | – | – | – | – | – | – | – | – | –
Fc1cccc(COc2nnc(-c3ccc4c(c3)CCO4)o2)c1 | 6% | 33% | 44% | 65% | 3% | 6% | 0% | 0% | 0% | 0% | – | – | – | – | – | – | – | – | – | –
COc1ccc(CNC(=O)NC2CCN(c3ccnc(Nc4cc(OC)c(OC)c(OC)c4)n3)C2)cc1 (centres unmarked) [GSK1379748] | 10% | 0% | 6% | 32% | 0% | 31% | 0% | 1% | 14% | 0% | – | – | – | – | – | – | – | – | – | –
COC(=O)c1c(-c2ccccc2)c2cc(OC)ccc2c(=O)n1Cc1ccccc1 | 0% | 22% | 0% | 12% | 0% | 0% | 5% | 0% | 3% | 9% | – | – | – | – | – | – | – | – | – | –
Cc1nnc(-c2ccc3occ(-c4ccc(S(C)=O)cc4)c3c2)[nH]1 (centres unmarked) | 26% | 41% | 19% | 7% | 45% | 0% | 0% | 0% | 0% | 0% | – | – | – | – | – | – | – | – | – | –
Cc1cc(NCC(c2ccccc2)c2ccccc2)nc(NCc2ccc(C(F)(F)F)cc2)n1 [GW497681] | 0% | 0% | 0% | 0% | 3% | 10% | 0% | 0% | 3% | 0% | – | – | – | – | – | – | – | – | – | –
Fc1cc(Cl)ccc1Nc1ccnc2cc(-c3ccc(CN4CCCCC4)o3)ccc12 [GW560116] | 33% | 0% | 0% | 0% | 9% | 27% | 0% | 43% | 6% | 33% | – | – | – | – | – | – | – | – | – | –
O=C(Nc1n[nH]c2nc(-c3nccs3)c(Br)cc12)C1CCCC1 [SB-742609] | 4% | 0% | 16% | 15% | 35% | 32% | 0% | 17% | 9% | 0% | – | – | – | – | – | – | – | – | – | –
Cc1ccc(-c2cc(-c3c[nH]nc3-c3ccccn3)ccn2)cc1 [GW684088] | 12% | 0% | 11% | 6% | 0% | 6% | 0% | 0% | 0% | 49% | – | – | – | – | – | – | – | – | – | –
Cc1cc(-c2ccc3c(c2)CC[C@@H](N[C@@H](C)c2ccccc2)C3)cnc1N.Cl [GW412617] | 0% | 11% | 19% | 17% | 0% | 31% | 0% | 14% | 14% | 0% | – | – | – | – | – | – | – | – | – | –
Cc1c(O)cccc1Nc1ccnc2ccc(C(F)(F)F)cc12.Cl [GW466413] | 14% | 0% | 29% | 0% | 0% | 28% | 0% | 77% | 11% | 3% | – | – | – | – | – | – | – | – | – | –
COc1cccc(NC(=O)NC2CCN(c3ccnc(Nc4ccc(F)cc4)n3)C2)c1 (centres unmarked) [GSK1379721] | 0% | 0% | 0% | 30% | 26% | 17% | 0% | 12% | 0% | 0% | – | – | – | – | – | – | – | – | – | –
Fc1cc(Cl)ccc1Nc1ccnc2cc(I)ccc12 [GW551191] | 0% | 0% | 33% | 60% | 4% | 21% | 0% | 71% | 26% | 0% | – | – | – | – | – | – | – | – | – | –
